Laboratory results taken from PubChem BioAssay (Tox21).
Results filed as inconclusive are left out. Active and inactive are the calls of the source. Unless noted, the call rests on the fitted dose curve.

How the values were obtained:
[1] = Nuclear factor erythroid 2-related factor 2/antioxidant responsive element (Nrf2/ARE) small molecule agonists: qHTS cell viability counter screen in human keratinocytes (AID 1919968; active means well fitted curve in the direction sought with a large enough effect in the repeat runs; an effect the other way counts as inactive or inconclusive; further: nearly all actives have a fitted effect of over 55% in size; further: potency means the concentration at half of the fitted maximal effect)
Summary of the method: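 KeratinoSens cells (HaCaT keratinocytes stably carrying an ARE-luciferase reporter) were seeded at 1,500 cells/well and rested 5 h at 37 C/5% CO2. They were then exposed to compounds in DMSO for 23 h. Viability was read by CellTiter-Fluor fluorescence after 1 h.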

[2] = Nuclear factor erythroid 2-related factor 2/antioxidant responsive element (Nrf2/ARE) small molecule agonists: luciferase reporter gene qHTS assay in human keratinocytes (AID 1919969); further: nearly all actives have a fitted effect of over 35% in size; further: potency means the concentration at half of the fitted maximal effect
[3] = target: Gonadotropin-releasing hormone receptor (Homo sapiens) (UniProt P30968); test: Human gonadotropin-releasing hormone receptor (GnRHR) small molecule agonists, calcium flux assay in GnRHR-HEK293 cells (AID 1920063); further: nearly all actives have a fitted effect of over 35% in size; further: potency means the concentration at half of the fitted maximal effect
Chain of Gonadotropin-releasing hormone receptor (Homo sapiens) (P30968 whole entry, looked up): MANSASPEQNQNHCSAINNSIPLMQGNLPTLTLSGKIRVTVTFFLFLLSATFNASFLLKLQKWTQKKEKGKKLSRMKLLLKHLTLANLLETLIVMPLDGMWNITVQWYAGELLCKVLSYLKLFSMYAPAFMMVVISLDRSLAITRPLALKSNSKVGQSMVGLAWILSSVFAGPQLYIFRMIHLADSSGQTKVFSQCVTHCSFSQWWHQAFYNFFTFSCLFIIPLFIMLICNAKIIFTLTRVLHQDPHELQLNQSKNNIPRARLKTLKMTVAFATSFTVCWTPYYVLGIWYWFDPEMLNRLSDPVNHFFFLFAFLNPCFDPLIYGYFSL
Summary of the method: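 HEK293 cells stably expressing human GnRHR were plated 18 h at 37 °C, loaded with calcium dye 1 h at 37 °C, then given compound in agonist mode; fluorescence (Ex/Em 480/540) read kinetically for 3 min at 1 s intervals.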

[4] = target: KiSS-1 receptor (Homo sapiens) (UniProt Q969F8); test: Human kisspeptin (KISS1R) small molecule agonists, calcium flux assay in KISS1R-HEK293 cells (AID 1920064; active means well fitted curve in the direction sought with a large enough effect in the repeat runs; an effect the other way counts as inactive or inconclusive)
Chain of KiSS-1 receptor (Homo sapiens) (Q969F8 whole entry, looked up): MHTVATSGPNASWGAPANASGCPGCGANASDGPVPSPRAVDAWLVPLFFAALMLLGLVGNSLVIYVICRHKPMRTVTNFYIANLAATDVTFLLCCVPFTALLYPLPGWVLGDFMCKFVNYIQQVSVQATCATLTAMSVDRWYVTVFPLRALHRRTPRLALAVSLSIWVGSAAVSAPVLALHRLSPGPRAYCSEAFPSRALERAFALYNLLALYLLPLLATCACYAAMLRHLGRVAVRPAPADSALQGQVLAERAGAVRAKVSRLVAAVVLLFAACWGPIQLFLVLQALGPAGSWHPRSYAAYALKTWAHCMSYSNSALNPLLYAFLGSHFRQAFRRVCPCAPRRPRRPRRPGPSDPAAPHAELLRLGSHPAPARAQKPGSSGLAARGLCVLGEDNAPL
Summary of the method: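 HEK293 cells stably expressing human KISS1R were plated 18 h at 37 °C, loaded with calcium dye for 1 h at 37 °C, then given compound by pin tool. Fluorescence (Ex/Em 480/540) was read kinetically for 3 min.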

[5] = G protein-coupled receptor (GPCR) small molecule agonists, calcium flux assay: HEK293 wild type cell line counter screen (AID 1920065)
Summary of the method: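 Cells were plated and cultured 18 h at 37 C/5% CO2, then loaded with calcium dye for 1 h at 37 C. Compounds in DMSO were pin-transferred in agonist mode, and fluorescence (Ex/Em 480/540) was read kinetically for 3 min at 1 s intervals.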

[6] = p53 small molecule agonists, cell-based qHTS assay with human liver microsomes (AID 1963577); further: potency means the concentration at half of the fitted maximal effect;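 on activation: p53 response element beta-lactamase reporter cells with liver microsomes plus NADPH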
Summary of the method: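 Reporter activation was measured by LiveBLAzer fluorescence intensity in p53RE-bla cells, which had been exposed to compounds for 16 h at 37 C alongside 0.5 mg/mL human liver microsomes and 0.5 mg/mL NADPH (final concentrations).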

[7] = p53 small molecule agonists, cell-based qHTS assay with human liver microsomes: qHTS cell viability counter screen (AID 1963579); further: nearly all actives have a fitted effect of over 45% in size
Summary of the method: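 HLM-supplemented (0.5 mg/mL final) and NADPH-supplemented (0.5 mg/mL final) p53RE-bla cultures, 4,000 cells per well, were dosed with compounds in DMSO for 16 h at 37 C; luminescent ATP detection (CellTiter-Glo, 30 min, room temperature) quantified surviving cells.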

[8] = p53 small molecule agonists, cell-based qHTS assay with rat liver microsomes: qHTS cell viability counter screen (AID 1963580); further: nearly all actives have a fitted effect of over 45% in size; further: potency means the concentration at half of the fitted maximal effect
Summary of the method: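 p53RE-bla HCT-116 cells (4,000/well) rested 5 h at 37 C, then given Tox21 compounds in DMSO with rat liver microsomes (0.5 mg/mL final) plus NADPH (0.5 mg/mL final) for 16 h at 37 C. Viability read by CellTiter-Glo luminescence after 30 min at room temperature.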

[9] = p53 small molecule agonists, cell-based qHTS assay: qHTS cell viability counter screen (AID 1963581); further: nearly all actives have a fitted effect of over 45% in size; further: potency means the concentration at half of the fitted maximal effect
Summary of the method: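 p53RE-bla HCT-116 cells were exposed to compounds for 16 h at 37 C; after the beta-lactamase FRET read in the same wells, CellTiter-Glo was added and luminescence (intracellular ATP) read after 30 min at room temperature.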

[10] = p53 small molecule agonists, cell-based qHTS assay (AID 1963582; active means well fitted activation curve with a large enough effect in the signal ratio in the repeat runs, not every such curve was filed as active; the % refers to the signal ratio)
Summary of the method: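 p53RE-bla beta-lactamase reporter cells rested 5 h at 37 C/5% CO2, then received compounds in DMSO by pin transfer and were incubated 16 h at 37 C. LiveBLAzer B/G FRET substrate was loaded for 2 h at room temperature before fluorescence reading.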

[11] = target: 5-hydroxytryptamine receptor 2A (Homo sapiens) (UniProt P28223); test: 5-hydroxytryptamine receptor 2A (HTR2A) small molecule antagonists, cell-based qHTS assay (AID 1963586); further: nearly all actives have a fitted effect of over 45% in size; further: potency means the concentration at half of the fitted maximal effect
Chain of 5-hydroxytryptamine receptor 2A (Homo sapiens) (P28223 whole entry, looked up): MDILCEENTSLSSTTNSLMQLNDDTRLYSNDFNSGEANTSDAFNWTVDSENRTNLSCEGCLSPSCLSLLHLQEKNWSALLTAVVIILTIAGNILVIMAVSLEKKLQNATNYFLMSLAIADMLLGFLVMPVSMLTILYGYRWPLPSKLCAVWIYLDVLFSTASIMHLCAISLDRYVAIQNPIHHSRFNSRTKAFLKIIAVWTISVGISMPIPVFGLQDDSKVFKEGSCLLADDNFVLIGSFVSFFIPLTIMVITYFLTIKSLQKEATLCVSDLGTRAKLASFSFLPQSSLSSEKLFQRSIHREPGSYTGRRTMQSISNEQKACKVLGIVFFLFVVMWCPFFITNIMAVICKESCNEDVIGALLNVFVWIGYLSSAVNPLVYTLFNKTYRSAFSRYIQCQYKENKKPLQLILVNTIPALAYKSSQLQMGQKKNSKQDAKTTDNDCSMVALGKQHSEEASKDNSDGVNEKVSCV
Summary of the method: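 Antagonist-mode intracellular calcium assay: DOI (4 nM) added after 5 min compound pre-incubation at room temperature to dye-loaded HTR2A-CHO cells. Fluorescence followed for 3 min, sampled every second.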

[12] = target: 5-hydroxytryptamine receptor 2A (Homo sapiens) (UniProt P28223); test: 5-hydroxytryptamine receptor 2A (HTR2A) small molecule agonists, cell-based qHTS assay (AID 1963587); further: nearly all actives have a fitted effect of over 30% in size; further: potency means the concentration at half of the fitted maximal effect
Summary of the method: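 HTR2A-CHO cells, plated 18 h at 37 C/5% CO2, dye-loaded 1 h at 37 C; compounds in DMSO added by pin tool (agonist mode). Intracellular calcium flux read as kinetic fluorescence on FDSS over 2 min at 1 s intervals.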

[13] = target: Muscarinic acetylcholine receptor M1 (Homo sapiens) (UniProt P11229); test: Cholinergic receptor muscarinic 1 (CHRM1) small molecule antagonists, cell-based qHTS assay (AID 1963588); further: nearly all actives have a fitted effect of over 40% in size
Chain of Muscarinic acetylcholine receptor M1 (Homo sapiens) (P11229 whole entry, looked up): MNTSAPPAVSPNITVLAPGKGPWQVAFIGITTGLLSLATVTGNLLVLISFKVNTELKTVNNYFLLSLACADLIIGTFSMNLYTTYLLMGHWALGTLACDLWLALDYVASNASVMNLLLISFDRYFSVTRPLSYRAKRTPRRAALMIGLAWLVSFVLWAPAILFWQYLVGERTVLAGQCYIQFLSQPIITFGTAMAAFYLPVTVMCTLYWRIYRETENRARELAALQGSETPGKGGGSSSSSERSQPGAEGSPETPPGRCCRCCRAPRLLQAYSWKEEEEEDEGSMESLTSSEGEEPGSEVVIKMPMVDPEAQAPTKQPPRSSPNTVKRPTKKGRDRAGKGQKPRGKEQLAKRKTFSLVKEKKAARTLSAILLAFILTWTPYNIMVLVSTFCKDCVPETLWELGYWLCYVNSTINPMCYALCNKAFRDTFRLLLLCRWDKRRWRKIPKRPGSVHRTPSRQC
Summary of the method: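 CHRM1-CHO calcium-flux assay, antagonist mode. Cells were seeded 18 h, dye-loaded 1 h at 37 C and given compound for 5 min at RT, then acetylcholine was added at 50nM. FDSS fluorescence was read 3 min; 15 concentrations, three runs.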

[14] = target: Muscarinic acetylcholine receptor M1 (Homo sapiens) (UniProt P11229); test: Cholinergic receptor muscarinic 1 (CHRM1) small molecule agonists, cell-based qHTS assay (AID 1963589); further: nearly all actives have a fitted effect of over 35% in size
Summary of the method: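 CHO cells stably expressing human CHRM1, seeded 18 h at 37 C/5% CO2, dye-loaded 1 h at 37 C, then given compound in agonist mode; intracellular calcium fluorescence read kinetically at 1 s intervals. Fifteen concentrations, three independent runs.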

[15] = cAMP Responsive Elements (CRE) small molecule agonists, cell-based qHTS assay (AID 1963590)
Summary of the method: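 CRE-bla HEK 293T cells in DMEM with 10% dialyzed FBS, NEAA, pyruvate and 25 mM HEPES were plated 18 h at 37 C/5% CO2, then exposed to compounds in DMSO for 3 h before LiveBLAzer B/G FRET substrate addition.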

[16] = cAMP Responsive Elements (CRE) small molecule antagonists, cell-based qHTS assay (AID 1963591; active means well fitted inhibition curve with a large enough effect in the signal ratio in the repeat runs, not every such curve was filed as active; the % refers to the signal ratio)
Summary of the method: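 CRE-bla HEK293T cells were plated 18 h at 37 °C/5% CO2, pinned with compound in DMSO, then stimulated with NKH477 at 0.25 uM final for 3 h. LiveBLAzer B/G FRET substrate was added and plates incubated 2 h at room temperature.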

[17] = target: Beta-2 adrenergic receptor (Homo sapiens) (UniProt P07550); test: Adrenergic beta2 receptor (ADRB2) small molecule antagonists, cell-based qHTS assay (AID 1963592); further: nearly all actives have a fitted effect of over 50% in size; further: potency means the concentration at half of the fitted maximal effect
Chain of Beta-2 adrenergic receptor (Homo sapiens) (P07550 whole entry, looked up): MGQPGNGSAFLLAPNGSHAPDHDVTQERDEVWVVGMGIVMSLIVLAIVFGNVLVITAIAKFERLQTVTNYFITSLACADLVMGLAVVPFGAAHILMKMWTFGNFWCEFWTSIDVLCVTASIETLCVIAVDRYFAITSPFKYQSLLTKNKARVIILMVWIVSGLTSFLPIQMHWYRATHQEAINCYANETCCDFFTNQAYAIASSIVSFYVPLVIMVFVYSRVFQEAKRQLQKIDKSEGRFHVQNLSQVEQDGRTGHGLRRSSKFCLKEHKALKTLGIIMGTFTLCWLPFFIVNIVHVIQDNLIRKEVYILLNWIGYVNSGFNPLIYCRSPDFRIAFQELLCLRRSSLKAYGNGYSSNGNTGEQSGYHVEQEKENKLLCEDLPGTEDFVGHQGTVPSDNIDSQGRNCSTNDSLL
Summary of the method: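 Cells (CHO, stable ADRB2 overexpression) incubated 18-20hr at 37C; compounds added from DMSO; agonist mix (1nM isoproterenol, 100uM IBMX, 25uM Ro-20-1724) added; 0.5hr RT; d2-cAMP and anti-cAMP-cryptate added; 1hr RT; 665/615 nm read.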

[18] = target: D(2) dopamine receptor (Homo sapiens) (UniProt P14416); test: Dopamine D2 receptor (DRD2) small molecule agonists, cell-based qHTS assay (AID 1963594); further: nearly all actives have a fitted effect of over 35% in size; further: potency means the concentration at half of the fitted maximal effect
Chain of D(2) dopamine receptor (Homo sapiens) (P14416 whole entry, looked up): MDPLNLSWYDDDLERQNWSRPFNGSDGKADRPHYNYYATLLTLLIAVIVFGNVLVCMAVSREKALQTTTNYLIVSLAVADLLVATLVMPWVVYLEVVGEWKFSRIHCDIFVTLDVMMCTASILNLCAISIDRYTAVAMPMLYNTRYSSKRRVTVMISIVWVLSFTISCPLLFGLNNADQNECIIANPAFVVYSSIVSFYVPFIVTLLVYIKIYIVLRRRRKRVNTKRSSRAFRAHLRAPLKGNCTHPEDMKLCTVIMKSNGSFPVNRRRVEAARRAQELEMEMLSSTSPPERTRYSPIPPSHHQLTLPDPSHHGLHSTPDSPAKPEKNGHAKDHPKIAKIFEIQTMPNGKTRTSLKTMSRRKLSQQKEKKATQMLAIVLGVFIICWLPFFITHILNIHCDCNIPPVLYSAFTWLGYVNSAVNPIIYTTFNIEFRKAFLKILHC
Summary of the method: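 HEK293 cells stably expressing DRD2 were cultured 24 h at 37 C, then given Ro20-1724 (0.1 mM final) and compounds for 10 min at room temperature. NKH477 (200nM) was then added for 30 min. cAMP was read by HTRF.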

[19] = target: D(2) dopamine receptor (Homo sapiens) (UniProt P14416); test: Dopamine D2 receptor (DRD2) small molecule antagonists, cell-based qHTS assay (AID 1963595; active means well fitted inhibition curve with a large enough effect in the signal ratio in the repeat runs, with a control signal flat; the % refers to the signal ratio; further: potency means the concentration at half of the fitted maximal effect)
Summary of the method: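 HEK293 cells stably expressing DRD2 were preincubated with 0.1 mM Ro20-1724, then with compound for 10 min at room temperature. Cells were stimulated with 200 nM NKH477 plus 12 nM quinpirole for 30 min, and cAMP was read by HTRF.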

[20] = p53 small molecule agonists, cell-based qHTS assay with rat liver microsomes (AID 1963578)
Summary of the method: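 Compound in DMSO added to p53RE-bla cells 5 h post-plating; rat microsomes/NADPH 0.5 mg/mL final; 16 h, 37 C; LiveBLAzer 2 h RT.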

Measured: Potency

CCCCC(CC)COC(=O)OOC(C)(C)C (stereo not given)
not listed: [20]
inactive: all other assays above

CCC(C)Br (stereo not given)
not listed: [7] | [8] | [13]
inactive: all other assays above

O=[N+]([O-])c1cc(C(F)(F)F)c(Cl)c([N+](=O)[O-])c1Cl
active: [1] 24.3 µM | [2] 9.69 µM | [8] 36.3 µM | [9] 16.2 µM
not listed: [7] | [10] | [14] | [15] | [16] | [17]
inactive: all other assays above

CC(C(O)c1ccccc1)N(C)C/C=C/c1ccccc1 (stereo not given)
not listed: [7] | [10] | [11] | [13] | [15] | [17]
inactive: all other assays above

OP(O)c1ccccc1
not listed: [14] | [16] | [18] | [19] | [20]
inactive: all other assays above

CN(C)CCc1c[nH]c2ccc(O)cc12
active: [2] 67 µM
not listed: [7] | [12] | [17] | [18] | [19]
inactive: all other assays above

COC(=O)COc1ccc(Cl)cc1Cl
not listed: [15] | [16] | [20]
inactive: all other assays above

COc1ccc2c(c1OC)C(=O)O[C@H]2[C@@H]1c2cc3c(cc2CCN1C)OCO3
not listed: [7] | [13] | [18]
inactive: all other assays above

CC(C)(C)c1ccc(CSc2cnn(C(C)(C)C)c(=O)c2Cl)cc1
not listed: [7] | [8] | [10] | [15] | [16] | [18]
inactive: all other assays above

COP(N)(=S)Oc1ccccc1C(=O)OC(C)C (stereo not given)
active: [6] 18.2 µM
not listed: [16] | [18] | [20]
inactive: all other assays above

Cc1cccc2sc3nncn3c12
not listed: [20]
inactive: all other assays above

CCO/N=C(\CC)C1=C(O)CC(c2c(C)cc(C)cc2C)CC1=O (stereo not given)
not listed: [7] | [9] | [10] | [13] | [15] | [16] | [18] | [19]
inactive: all other assays above

O=C(Nc1ccccc1-c1ccc(Cl)cc1)c1cccnc1Cl
active: [2] 68.6 µM
inactive: [1] | [3] | [4] | [5] | [6] | [20] | [8] | [12] | [19]

C=CC[C@]1(O)CC[C@H]2[C@@H]3CCC4=CC(=O)CCC4=C3C=C[C@@]21C
not listed: [8] | [9] | [15] | [16] | [19] | [20]
inactive: all other assays above

COP(=S)(OC)Oc1c(Cl)cc(C)cc1Cl
active: [6] 9.13 µM
not listed: [10] | [19] | [20]
inactive: all other assays above

CC(C1CC1)C(O)(Cn1cncn1)c1ccc(Cl)cc1 (stereo not given)
not listed: [6] | [16]
inactive: all other assays above

CCCCCCCC(=O)Cl
active: [18] 0.0017 µM
not listed: [7] | [8] | [10] | [15] | [19] | [20]
inactive: all other assays above

O=C1CN2CCOC2(c2ccccc2Cl)c2cc(Cl)ccc2N1 (stereo not given)
not listed: [9] | [10] | [20]
inactive: all other assays above

CC(C)CBr
not listed: [6] | [19]
inactive: all other assays above

SCc1ccco1
active: [2] 68.6 µM
not listed: [9] | [10] | [11] | [17] | [20]
inactive: all other assays above

CC(C)=CCOc1c2occc2cc2ccc(=O)oc12
not listed: [7] | [15] | [20]
inactive: all other assays above

CNCC(=O)c1ccc(O)c(O)c1
active: [3] 5.35 µM | [18] 26.6 µM | [19] 26.6 µM
not listed: [6] | [15] | [17]
inactive: all other assays above

Clc1ccc(-c2ccccc2)cc1
not listed: [6]
inactive: all other assays above

CCOP(=O)(OCC)O/C(=C/Cl)c1ccc(Cl)cc1Cl
active: [6] 2.57 µM
not listed: [10] | [11] | [15] | [16] | [17] | [20]
inactive: all other assays above

COC(=O)N(C(=O)N1CO[C@@]2(C(=O)OC)Cc3cc(Cl)ccc3C2=N1)c1ccc(OC(F)(F)F)cc1
not listed: [6] | [15] | [16]
inactive: all other assays above

O=C(N/N=C/c1ccc([N+](=O)[O-])o1)c1cc([N+](=O)[O-])cc([N+](=O)[O-])c1O
active: [2] 29.8 µM
not listed: [11] | [12] | [13] | [14] | [15] | [20]
inactive: all other assays above

CC(C)NCC(O)c1ccc([N+](=O)[O-])cc1 (stereo not given)
active: [17] 5.96 µM
not listed: [7] | [12] | [18] | [20]
inactive: all other assays above

CC(Cc1ccc2c(c1)OCO2)NO (stereo not given)
active: [11] 0.91 µM | [12] 1.33 µM
not listed: [6] | [15]
inactive: all other assays above
